Here are results for one molecule from the supplement of paper PMC8728848.

Common to all, as to assay: glycan array binding signal (z-score within array); higher = stronger binding
Holding throughout (settings): glycan notation: IUPAC condensed, linker removed

Assay [1] has as its target Fuc(a1-2)Gal(b1-3)GalNAc(b1-4)[Neu5Ac(a2-3)]Gal(b1-4)Glc. A digest of the protocol: (§1)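 Glycan array data were curated from 3228 arrays in the Consortium for Functional Glycomics database and kept only where the protein sequence was available. Glycan names were converted to IUPAC-condensed notation, and columns mapping to the same glycan were averaged. The binding signal is a within-array Z-score, averaged across arrays of the same protein sequence at different concentrations or buffers and across linkers. Negative Z-scores can be read as non-binding.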

Assay [2] concerns the target Fuc(a1-2)Gal(b1-4)GlcNAc. In outline:
as §1

Assay [3] deals with Fuc(a1-2)[Gal(a1-4)]Gal(b1-4)GlcNAc. A digest of the protocol:
as §1

Assay [4] concerns the target Fuc(a1-3)[Gal(b1-4)]GlcNAc(b1-4)Gal(b1-4)[Fuc(a1-3)]GlcNAc. In outline:
as §1

Assay [5] deals with Fuc(a1-3)[Gal3S(b1-4)]GlcNAc. A digest of the protocol: as §1
Assay [6] has as its target Fuc(a1-4)GlcNAc. In outline: as §1
The target in assay [7] is Gal(b1-3)GlcNAc(b1-3)Gal(b1-4)GlcNAc. A digest of the protocol: as §1
The target in assay [8] is Gal3S(b1-3)[Fuc(a1-4)]GlcNAc. In outline: as §1
In assay [9] the target is Gal3S6S(b1-4)GlcNAc. In outline: as §1
Assay [10] addresses Gal4S6S(b1-4)GlcNAc. A digest of the protocol:
as §1

In assay [11] the target is GlcNAc(a1-3)Gal(b1-4)GlcNAc. A digest of the protocol: as §1
Assay [12] deals with GlcNAc(a1-6)Gal(b1-4)GlcNAc. A digest of the protocol: as §1
The target in assay [13] is GlcNAc(b1-3)Gal. A digest of the protocol: as §1
Assay [14] deals with GlcNAc(b1-3)Gal(b1-3)GalNAc. In outline:
as §1

Assay [15] addresses GlcNAc(b1-3)Gal(b1-4)Glc. A digest of the protocol: as §1
In assay [16] the target is GlcNAc(b1-3)[GlcNAc(b1-6)]Gal(b1-4)GlcNAc. A digest of the protocol:
as §1

Assay [17] concerns the target GlcNAc(b1-3)[GlcNAc(b1-6)]GlcNAc(b1-4)GlcNAc. In outline: as §1
Assay [18] deals with Man(a1-2)Man(a1-3)[Man(a1-6)]Man(a1-6)[Man(a1-2)Man(a1-3)]Man(b1-4)GlcNAc(b1-4)GlcNAc. In outline:
as §1

The target in assay [19] is Neu5Ac(a2-3)Gal(b1-4)[Fuc(a1-3)]GlcNAc(b1-3)Gal(b1-4)GlcNAc. In outline: as §1
In assay [20] the target is Neu5Gc(a2-3)Gal(b1-3)[Fuc(a1-4)]GlcNAc. A digest of the protocol: as §1
Assay [21] deals with Neu5Gc(a2-3)Gal(b1-4)GlcNAc. In outline: as §1

This excerpt belongs to a sample that is enriched for the strongest signals.

B1: F17fG (Escherichia coli), Q9RH91 (protein)
chain: MTNFYKVFLAVFILVCCNISHAAVSFIGSTENDVGPSQGSYSSTHAMDNLPFVYNTGHNIGYQNANVWRISGGFCVGLDGKVDLPVVGSLDGQSIYGLTEEVGLLIWMGDTNYSRGTAMSGNSWENVFSGWCVGNYVSTQGLSVHVRPVILKRNSSAQYSVQKTSIGSIRMRPYNGSSAGSVQTTVNFSLNPFTLNDTVTSCRLLTPSAVNVSLAAISAGQLPSSGDEVVAGTTSLKLQCDAGVTVWATLTDATTPSNRSDILTLTGASTATGVGLRIYKNTDSTPLKFGPDSPVKGNENQWQLSTGTETSPSVRLYVKYVNTGEGINPGTVNGISTFTFSYQ
On to B1, for which the “glycan array binding signal (z-score)” value is -0.197 in [1]; -0.322 in assay [2]; -0.127 in [3]; -0.238 in [4]; -0.234 in assay [5]; -0.38 in [6]. The “glycan array binding signal (z-score)” value in assay [7] was -0.3; in [8], -0.253; in [9], 0.156; in [10] it was 0.026; in assay [11], -0.323; in assay [12] it was -0.364. Moreover, the “glycan array binding signal (z-score)” value in assay [13] is 5.09; in assay [14], 5.89; in [15], 4.83; in assay [16], 6.97; in [17], 0.169; in assay [18], -0.263. Further, the results for the “glycan array binding signal (z-score)” value in [19], in assay [20] and in assay [21] were -0.23, -0.305 and -0.278, respectively.
